Our source for the cytotoxicity call values is the antibiotic and cytotoxicity screens of Wong et al. (2023).

SMILES strings stand for the structures. Among all 39,000 compounds or so, about 3,300 (8.5%) were called active. What follows is part of a selection rich in actives, with near analogues and random picks from the rest.

For the assay, the system named is HepG2. The experiment in a line: cytotoxicity call (relative viability < 0.9). Conditions: 10 µM.
On to `Cc1ccc(S(=O)(=O)N(C)C[C@@H]2OCCCC[C@H](C)Oc3ccc(NC(=O)CCC(F)(F)F)cc3C(=O)N([C@H](C)CO)C[C@@H]2C)cc1`, for which the cytotoxicity call was “inactive”. For `CN(C)CCCNC(=O)C[C@H]1CC[C@@H]2[C@H](COc3ccc(NC(=O)c4ccc5c(c4)OCO5)cc3C(=O)N2C)O1` the value was “inactive”. For `COc1ccc(CN(C)C[C@@H]2Oc3ccc(NC(=O)Nc4cccc5ccccc45)cc3C(=O)N([C@@H](C)CO)C[C@H]2C)cc1` the value was “inactive”; for `COc1ccccc1C#Cc1ccc2c(c1)O[C@@H](CN(C)Cc1cncnc1)[C@H](C)CN([C@H](C)CO)S2(=O)=O`, “inactive”.

On to `C[C@@H]1CN([C@@H](C)CO)C(=O)Cc2cc(NC(=O)Nc3ccc(F)cc3)ccc2O[C@@H]1CN(C)Cc1ccc(C(F)(F)F)cc1`, for which the cytotoxicity call was “active”. Consider `COc1cc2c(cc1OC)CN(CCc1ccc(-n3nnc(-c4cc(OC)c(OC)cc4NC(=O)c4cc(=O)c5ccccc5o4)n3)cc1)CC2`, for which the cytotoxicity call is “inactive”. For `CC(C)COCC(CN(Cc1ccccc1)c1ccccc1)N1CCCC1.Cl` (stereo not given) the value was “active”; for `COc1ccc(NC(=O)N(C)C[C@@H]2OCCCC[C@@H](C)Oc3ccc(NC(=O)Nc4ccc(C(F)(F)F)cc4)cc3C(=O)N([C@H](C)CO)C[C@@H]2C)cc1`, “inactive”. Turning to `C[C@H](CO)N1C[C@H](C)[C@H](CN(C)Cc2ccc(Oc3ccccc3)cc2)Oc2ccc(NC(=O)C3CC3)cc2CC1=O`, the cytotoxicity call is “inactive”. Next, `COc1ccc(CN(C)C[C@H]2OCCCC[C@@H](C)Oc3ccc(NC(=O)Nc4ccc(F)cc4)cc3C(=O)N([C@@H](C)CO)C[C@H]2C)cc1`: “inactive”.

`COC[C@H]1CCCNC1`: the cytotoxicity call was “inactive”.

As for `Cc1csc2sc(/C=N/Cc3cccs3)c(C)c12`, the cytotoxicity call was “active”. Consider `C[C@@H]1CN([C@H](C)CO)C(=O)Cc2cc(NS(C)(=O)=O)ccc2O[C@@H]1CN(C)C(=O)Nc1ccc(C(F)(F)F)cc1`, for which the cytotoxicity call is “inactive”. Next, `C[C@H](CO)N1C[C@H](C)[C@H](CN(C)Cc2ccc(C(F)(F)F)cc2)OCCCC[C@H](C)Oc2ccc(NC(=O)c3ccncc3)cc2C1=O`: “inactive”; `CN(C)CCCNC(=O)C[C@@H]1CC[C@H]2[C@@H](COc3ccc(NC(=O)c4ccc5c(c4)OCO5)cc3C(=O)N2C)O1`: “inactive”; `C[C@H](CO)N1C[C@H](C)[C@@H](CN(C)Cc2ccc3c(c2)OCO3)OCCCC[C@H](C)Oc2ccc(NC(=O)c3ccccc3)cc2C1=O`: “inactive”. Next, `O=C(C[C@@H]1C=C[C@@H](NC(=O)c2cccnc2)[C@@H](CO)O1)NCc1ccncn1`: “inactive”; `C[C@@H]1CN([C@@H](C)CO)C(=O)c2cc(N(C)C)ccc2O[C@@H](C)CCCCO[C@@H]1CN(C)S(=O)(=O)c1cn(C)cn1`: “inactive”. Next, `N#C[C@H](N)c1ccc(Cl)cc1`: “inactive”; `CC(C)CN1C(=O)[C@@]2(c3ccc([N+](=O)[O-])cc3)CC(=O)N(CC34CC5CC(CC(C5)C3)C4)[C@@H]2c2ccc(CO)cc21`: “inactive”; `CN(C)CCCNC(=O)C[C@@H]1CC[C@@H]2[C@H](COC[C@H](O)CN2S(=O)(=O)c2ccc(Cl)cc2)O1`: “inactive”. Turning to `CC(C)(C)c1ccc(NC(=O)N[C@H]2CCCc3ccccc32)cc1`, the cytotoxicity call was “active”. Next, `C[C@@H]1CN([C@@H](C)CO)C(=O)c2cc(NC(=O)Nc3ccc(C(F)(F)F)cc3)ccc2O[C@H]1CN(C)S(=O)(=O)c1ccc(Cl)cc1`: “active”. Turning to `C[C@@H]1CN([C@@H](C)CO)C(=O)Cc2cc(NC(=O)C3CC3)ccc2O[C@H]1CN(C)C(=O)Nc1ccc2c(c1)OCO2`, the cytotoxicity call is “inactive”. As for `C[C@H](CO)N1C[C@H](C)[C@@H](CN(C)Cc2ccc(C(=O)Nc3ccccc3N)cc2)Oc2c(NC(=O)Nc3ccc4c(c3)OCO4)cccc2C1=O`, the cytotoxicity call is “inactive”.

On to `C[C@H](CO)N1C[C@H](C)[C@@H](CN(C)C(=O)Nc2cccc3ccccc23)OCCCC[C@H](C)Oc2ccc(NC(=O)c3ccccc3)cc2C1=O`, for which the cytotoxicity call was “inactive”. For `CN(C)C/C=C/C(=O)Nc1ccc(C(=O)Nc2cccc(Nc3ncc(Cl)c(-c4c[nH]c5ccccc45)n3)c2)cc1` the value was “active”; for `COc1ccc(NC(=O)Nc2ccc3c(c2)C(=O)N([C@H](C)CO)C[C@@H](C)[C@H](CN(C)Cc2ccccc2)OCCCC[C@H](C)O3)cc1`, “active”. For the molecule `C[C@@H]1CCCCO[C@@H](CN(C)CC2CC2)[C@@H](C)CN([C@H](C)CO)C(=O)c2cc(NC(=O)Nc3ccccc3)ccc2O1`, the cytotoxicity call is “inactive”.

Take `C[C@H](CO)N1C[C@H](C)[C@H](CN(C)S(=O)(=O)c2ccc(F)cc2)OCCCC[C@H](C)Oc2ccc(NC(=O)C3CCCCC3)cc2C1=O`: the cytotoxicity call was “inactive”. For `COc1cccc(S(=O)(=O)N2C[C@@H](O)COC[C@@H]3O[C@H](CC(=O)NCCCN4CCOCC4)CC[C@H]32)c1` the value was “inactive”; for `C=CCC[C@H](Cc1ccc(F)cc1)C(=O)O[C@@H](CNC(=O)[C@@H](CC=C)CC(=O)N[C@@H](CO)Cc1ccccc1)c1ccccc1`, “inactive”; for `CO[C@H]1CN(C)C(=O)c2cc(NC(C)=O)ccc2OC[C@H](C)N(S(=O)(=O)c2cn(C)cn2)C[C@H]1C`, “inactive”. On to `Cc1noc(C)c1S(=O)(=O)Nc1ccc2c(c1)C(=O)N([C@@H](C)CO)C[C@@H](C)[C@H](CN(C)S(=O)(=O)c1ccc(Cl)cc1)O2`, for which the cytotoxicity call was “inactive”.

`C[C@@H]1CN([C@@H](C)CO)C(=O)Cc2cc(NS(=O)(=O)c3cn(C)cn3)ccc2O[C@@H]1CN(C)Cc1ccc(C(=O)O)cc1`: the cytotoxicity call was “inactive”.

With `C[N+](C)(C)CCCCCCNC(=O)[C@@H]1C[C@@H]2C(=O)N[C@@H](CCCC[N+](C)(C)C)C(=O)N2[C@@H]1c1ccc(O)cc1`, the cytotoxicity call was “inactive”. Next, `NCC[S@@](=O)c1c(-c2ccc(F)cc2)[nH]c2ccccc12`: “inactive”. For `COc1ccccc1CN1C(=O)c2ccccc2[C@](Cc2ccccc2I)(C(=O)O)[C@@H]1c1ccc(CO)cc1` the value was “inactive”. For `C[C@@H]1CN([C@@H](C)CO)C(=O)c2cc(NC(=O)Nc3ccc(C(F)(F)F)cc3)ccc2O[C@@H]1CN(C)Cc1ccncc1` the value was “inactive”; for `COc1ccc(NC(=O)N(C)C[C@H]2OCCCC[C@@H](C)Oc3ccc(NS(=O)(=O)c4ccc(C)cc4)cc3C(=O)N([C@@H](C)CO)C[C@H]2C)cc1`, “inactive”. For the molecule `CO[C@@]1(C2=NCCN2)COc2ccccc2O1`, the cytotoxicity call is “inactive”. Turning to `C[C@@H]1CN([C@H](C)CO)C(=O)c2cc(NS(=O)(=O)c3ccc(F)cc3)ccc2O[C@@H]1CN(C)Cc1ccncc1`, the cytotoxicity call was “inactive”. For `C[C@@H]1CN([C@@H](C)CO)C(=O)c2cc(-c3cncnc3)cnc2O[C@H]1CN(C)C(=O)Nc1ccc2c(c1)OCO2` the value was “inactive”. Turning to `C[C@@H]1CN([C@H](C)CO)C(=O)c2cc(NC(=O)CCC(F)(F)F)ccc2O[C@@H](C)CCCCO[C@@H]1CN(C)Cc1ccc(Cl)c(Cl)c1`, the cytotoxicity call is “active”. Next, `COCC#Cc1cnc2c(c1)C(=O)N([C@@H](C)CO)C[C@@H](C)[C@H](CN(C)C(=O)Nc1cc(F)ccc1F)O2`: “inactive”; `COc1ccc2c3c([nH]c2c1)[C@H](CO)N(C[C@]13CCN(CC1)C(=O)c1ccccc1F)C(=O)Nc1ccc(cc1)F`: “inactive”; `Nc1ncnc2c1ncn2[C@@H]1O[C@H](CO)[C@@H](O)[C@@H]1O`: “inactive”.

For `COc1cccc(C(=O)Nc2ccc3c(c2)C(=O)N(C)[C@@H]2CC[C@@H](CC(=O)NCC4CC4)O[C@@H]2CO3)c1`, the cytotoxicity call was “inactive”.

As for `C[C@@H]1CN([C@@H](C)CO)C(=O)Cc2cc(NC(=O)Cc3cn(C)c4ccccc34)ccc2O[C@@H]1CN(C)Cc1ccc(C(F)(F)F)cc1`, the cytotoxicity call is “active”. With `O=C(NO)c1cccc(C(=O)N/N=C/[C@H](O)[C@@H](O)[C@H](O)[C@H](O)CO[C@H]2O[C@H](CO)[C@H](O)[C@H](O)[C@H]2O)c1`, the cytotoxicity call is “inactive”. Next, `C[C@@H]1CCCCO[C@H](CN(C)C(=O)C2CCCCC2)[C@H](C)CN([C@@H](C)CO)C(=O)c2cc(NS(=O)(=O)c3ccc(Cl)cc3)ccc2O1`: “inactive”; `C[C@@H]1CN([C@@H](C)CO)C(=O)c2cccc(NC(=O)Nc3ccc(C(F)(F)F)cc3)c2O[C@H]1CN(C)Cc1ccc(-c2ccccc2)cc1`: “inactive”. For `C[C@H]1CN([C@@H](C)CO)C(=O)c2cc(NC(=O)Nc3ccc(C(F)(F)F)cc3)ccc2O[C@H]1CN(C)C(=O)Nc1ccc(C(F)(F)F)cc1` the value was “inactive”; for `COCC#Cc1cnc2c(c1)C(=O)N([C@H](C)CO)C[C@@H](C)[C@H](CN(C)S(=O)(=O)c1cn(C)cn1)O2`, “inactive”; for `CC(=O)N1CCC2(CC1)NC(=O)NC2=O`, “inactive”. For `C[C@H](CO)N1C[C@H](C)[C@H](CN(C)Cc2ccc(C(F)(F)F)cc2)OCCCC[C@H](C)Oc2ccc(NC(=O)C3CCCCC3)cc2C1=O` the value was “inactive”; for `C[C@@H]1CN([C@@H](C)CO)C(=O)c2cc(NC(=O)Cc3cn(C)c4ccccc34)ccc2O[C@H]1CN(C)S(=O)(=O)c1cn(C)cn1`, “inactive”. Regarding `COc1ccc(S(=O)(=O)Nc2ccc3c(c2)C(=O)N([C@@H](C)CO)C[C@H](C)[C@@H](CN(C)Cc2ccc(Oc4ccccc4)cc2)O3)cc1`, the cytotoxicity call was “inactive”. Next, `CC(=O)NCCCC[C@@H]1NC(=O)[C@@H]2C[C@H](C(=O)NCCCCCCNC(=O)CS)[C@H](c3ccc(O)cc3)N2C1=O`: “inactive”; `COc1ccc(S(=O)(=O)N(C)C[C@H]2Oc3c(cccc3N(C)C)C(=O)N([C@@H](C)CO)C[C@H]2C)cc1`: “inactive”; `COc1cccc(NC(=O)N(C)C[C@@H]2Oc3ncc(C#Cc4ccncc4)cc3C(=O)N([C@@H](C)CO)C[C@@H]2C)c1`: “inactive”. Next, `COc1ccc(S(=O)(=O)Nc2ccc3c(c2)C(=O)N([C@@H](C)CO)C[C@H](C)[C@@H](CN(C)Cc2ccc(-c4ccccc4)cc2)O3)cc1`: “active”; `Nn1c(CO)nc2ccccc21`: “inactive”. On to `CCS(=O)(=O)N1C[C@]2(CCN(CC2)C(=O)Cc2ccccc2)c2c(n(c3cc(ccc23)OC)C)[C@@H]1CO`, for which the cytotoxicity call is “inactive”. Next, `Cc1noc(C)c1NC(=O)N(C)C[C@H]1OCCCC[C@@H](C)Oc2ccc(NC(=O)Nc3ccc(C(F)(F)F)cc3)cc2C(=O)N([C@@H](C)CO)C[C@H]1C`: “inactive”.
